A selection: hits, their analogues and other compounds. The true share with any hit is near 21%.
Pf growth 48h = P. falciparum growth inhibition at 48 hours (one generation). P. falciparum luciferase growth in erythrocytes, 48 h. 5.9% of 310,000 active. Potency, µM (top dose mostly 28.7 µM), hits mostly inhibitors. AID 504832
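Parasite viability was followed by luminescence of a genomically integrated firefly luciferase. Cultures held 0.1% parasitemia at 2% hematocrit (final), incubated under 5% CO2 at 37 C.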
Shiga inhibitor = Shiga toxin inhibition; Vero cells, Shiga toxin protein synthesis inhibition reporter; inhibition, % at 38.7 µM; 9.2% of 290,000 active; AID 2315; in the data active means inhibition mostly above about 28%, no sharp cut-off; inactive means mostly below about 43%
Cycloheximide cs = affects cycloheximide protein synthesis inhibition readout, counter-screen; cell reporter, cycloheximide protein synthesis inhibition counterscreen; max response, %; 12% of 300,000 active; in the data active means max response mostly above about 13%, no sharp cut-off; inactive means mostly below about 14%; further: read at 38.3 µM for the half of the compounds with a filed dose
SARS PLP yeast = blocks SARS-CoV papain-like protease in a yeast assay; S. cerevisiae expressing SARS-CoV PLpro, growth rescue; 0.19% of 330,000 active; AID 485353; Potency, µM (top dose mostly 32.9 µM), most hits filed as activators; calls by dose curve; further: nearly all actives have a fitted effect of over 55% in size
Pf growth 96h = P. falciparum growth inhibition at 96 hour, primary screen for plastid delayed-death inhibitors | Potency, µM (highest dose often 28.7 µM), hits mostly inhibitors | 6.9% of 320,000 active | P. falciparum luciferase reporter growth, 96 h
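Two-generation exposure (96 h) targets delayed-death phenotype. Reporter parasites carrying integrated firefly luciferase, in red cells at 2% hematocrit and 0.05% parasitemia final, kept at 37 C, 5% CO2; luminescence loss indicates inhibition.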
NS1 inh = blocks influenza NS1 protein function; Potency, µM (doses to about 46.1 µM); 0.4% of 270,000 active; calls by dose curve; further: actives are rising curves; nearly all actives have a fitted effect of over 50% in size
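Recovery from NS1-induced slow growth read by OD600 in budding yeast switched to galactose assay medium (pH 6.0, -URA) at 1:100 dilution. Compound 23 nl per well; the matching strain lacking NS1 serves as control.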
Numbers stand for hits; . = inactive; ? = inconclusive; / = not tested or not shown; + = active, no number; [ ] = dose if it differs, or a comment. Unless noted, the call rests on the fitted dose curve; in most records, active means well fitted inhibition curve with a large enough effect; inconclusive means small, poorly fitted or top-dose-only effect, or another doubt; inactive means no such curve, though single readings can be large or run the other way.

SMILES | Pf growth 48h | Shiga inhibitor | Cycloheximide cs | SARS PLP yeast | Pf growth 96h | NS1 inh
CN(C)c1ccc(/C=N/N=C/c2ccccc2O)cc1 | . | 171 | 76 | . | . | .
Cc1ccc(-c2cc(C(=O)N3CCOCC3)no2)cc1 | . | . | . | . | . | .
CN(C)C1=NC[C@H](Cc2ccccc2)N1CCCC1CCCC1 | 9.3µM | / | / | . | ? | /
Cc1[nH]n(-c2ccccc2)c(=O)c1N=Nc1ccc(F)cc1 | .[0.00184 µM] | . | 13 | . | . | .
O=C(O)c1ccc(S(=O)(=O)N(Cc2ccc(F)cc2)C2CCCCC2)cc1 | . | . | . | . | 12µM | .
COC(=O)c1ccc(-c2noc(CN3C[C@H]4CC[C@H]3C4)n2)cc1 | . | . | 19 | . | ? | .
Nc1ccc(Cl)c(S(=O)(=O)Nc2ccc(Cl)cc2)c1 | . | . | . | . | . | .
Cc1ccc(CNCc2cc(Cl)ccc2O)cc1 | 2.9µM | / | / | . | 7.4µM | /
Cn1c(=O)c2sccc2n2c(CCCC(=O)N3CCN(c4ccccn4)CC3)nnc12 | ? | . | . | . | 9.3µM | .
Cc1ccc(NC(=O)CSCc2ccc(F)cc2)cc1 | . | 76 | 51 | . | . | .
CN1CCN(C(=S)c2ccc(-c3cccc(Cl)c3Cl)o2)CC1 | . | + | 39.9 | . | . | .
CS(=O)(=O)c1ccc2nc(NC(=O)CCN3C(=O)c4ccccc4C3=O)sc2c1 | . | . | . | . | . | /
Cc1ccc(SCC(=O)OCC(=O)NCCc2ccc(S(N)(=O)=O)cc2)c(C)c1 | / | / | / | . | / | /
CCN(CC)S(=O)(=O)c1ccc(C(=O)NC2=NCCS2)cc1 | . | . | . | . | . | .
CC(NC(=O)CN1C(=O)NC2(CCCCCC2)C1=O)c1ccccc1 (configuration not stated) | ? | / | / | . | . | /
COc1cc2c3c(c1)C1(C(=O)N3C(C)(C)C=C2C)C(C#N)=C(N)Oc2cc(C)oc(=O)c21 (configuration not stated) | 5.9µM | . | . | . | . | .
O=C(OCC(=O)N1CCc2ccccc21)c1cccnc1Cl | . | 69.3 | 34.7 | . | . | .
CC(CCn1cccn1)NC(=O)c1cc(COc2ccc(F)cc2Cl)on1 (configuration not stated) | . | . | . | . | 10µM | .
Cc1c(C(=O)N2CC(C(=O)N3CCCCC3)Oc3ccccc32)oc2ccccc12 (configuration not stated) | ? | / | / | . | 13.1µM | /
Cc1cccc(C)c1NC(=O)C1=C(O)c2ccccc2N(C)S1(=O)=O | ? | . | . | . | . | .
CN(C(=O)c1ccoc1)c1ccc2ccccc2c1 | . | . | . | . | ? | .
O=C(CCN1C(=O)/C(=C/c2ccccc2Cl)SC1=S)NC1C=CS(=O)(=O)C1 (configuration not stated) | . | . | . | . | ? | .
CCCN(CCC)CC(O)COc1ccc([N+](=O)[O-])cc1 (configuration not stated) | ? | . | . | . | 15µM | .
Cc1ccnc(NC(=O)C2CCN(S(=O)(=O)c3cccc(C(F)(F)F)c3)CC2)c1 | ? | . | 14 | . | ? | .
Cc1ccc(S(C)(=O)=N/C=C2\C(=O)c3sccc3N(C)S2(=O)=O)cc1 (configuration not stated) | ? | . | . | . | ? | .
SMILES | Pf growth 48h | Shiga inhibitor | Cycloheximide cs | SARS PLP yeast | Pf growth 96h | NS1 inh
COc1ccc(Oc2coc3cc(OC(=O)c4cccs4)ccc3c2=O)cc1 | . | . | . | . | 4.1µM | .
COc1ccc(COc2cc(-c3cccc(OC)c3)nc3ccc(NC(=O)c4ccc(C)cc4)cc23)cc1 | ? | . | . | . | 3.29µM | .
O=C(NCc1ccc(Cl)cc1)c1cc(-c2cccs2)on1 | . | . | . | . | ? | .
CCn1c(CCNC(=O)c2ccc(Cl)c(Cl)c2)nnc1SCCOc1ccc(OC)cc1 | ? | . | . | . | 10µM | .
CC(=O)C1=NN(c2ccccc2)C(c2cccs2)N1c1ccccc1 (configuration not stated) | / | . | . | . | 4.7µM | .
CCOC(=O)c1cnc(N2CCN(C(=O)OCC)CC2)[nH]c1=O | . | . | . | . | . | /
O=C(O)CS(=O)(=O)C(c1ccccc1)c1ccccc1 | / | / | / | / | / | .
Cc1n(Cc2ccccc2)c2ccccc2[n+]1Cc1ccccc1 | 1.31µM | / | . | . | . | .
Cc1ccc(S(=O)(=O)NCC(=O)OCC(=O)NC(=O)NC2CCCC2)cc1 | . | . | . | . | . | /
COc1ccc(-c2nnc3n2N=C(c2cc(OC)ccc2OC)CS3)cc1 | / | . | . | / | / | /
CCC(NC(=O)Nc1nnc(C(F)(F)F)s1)(C(F)(F)F)C(F)(F)F | 1.7µM | . | . | . | . | .
COc1ccc(CNC(=O)/C=C/c2ccc(S(=O)(=O)NCc3ccco3)cc2)cc1OC | ? | . | . | . | ? | .
Nc1ccccc1C(=O)N1CCCC1 | . | . | . | . | . | /
CSc1ccc(CN(C)C(=O)c2cc(=O)[nH]c3ccccc23)cc1 | . | . | . | . | . | .
Cc1nc(SCC(=O)NCC2CCCO2)c2c3c(sc2n1)CCCC3 (configuration not stated) | . | . | . | . | . | .
Cc1nn(-c2ccccc2)c(Cl)c1/C=C1\C(=O)N(C)C(=S)N1C | ? | . | . | . | 13µM | /
CCOC(=O)c1cc2c(ccn2C)n1Cc1ccc(C#N)cc1 | . | . | . | . | 4.15µM | .
CC(=O)Oc1ccccc1N(C(C)=O)S(=O)(=O)c1cccc([N+](=O)[O-])c1 | ? | . | . | . | . | .
Cc1cc(C)c(S(=O)(=O)NCc2nc3nc(C)cc(C)n3n2)c(C)c1 | . | . | . | . | 12µM | .
Cc1ccc(C2=NN(C(=O)CCl)C(c3ccco3)C2)o1 (configuration not stated) | 10µM | . | . | . | 6.6µM | .
Cc1ccccc1NC(=S)/C(=C(\[O-])c1ccc(C)c([N+](=O)[O-])c1)[n+]1ccccc1 | . | . | . | . | . | .
CCOc1ccc(S(=O)(=O)N2CCN(C(=S)NC3CC3)CC2)cc1 | 4.1µM | . | . | . | ? | /
O=C(NN1CCOCC1)c1cc(-c2ccc(Br)cc2)nc2ccccc12 | . | . | . | . | . | .
